# Experimental data published in PubChem BioAssay (NCI).
# The panel holds about 83,000 compounds, 20% with a hit somewhere; the sample as a whole holds those more often.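 96-well plates, one dose, 48 hours. Percent growth reported; active if below 10.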 Values without a mark were called inactive. Active and inactive are the calls of the source.
# Columns and labels:
# Experiment in all cases: NCI-60 one-dose screen, 48 h (100 = growth as untreated, 0 = no growth, -100 = all killed)
# Settings in all cases: 10 µM unless noted
# SR leukemia = tested on: SR leukemia
# OVCAR-8 ovarian = tested on: OVCAR-8 ovarian
# OVCAR-5 ovarian = tested on: OVCAR-5 ovarian
# OVCAR-4 ovarian = tested on: OVCAR-4 ovarian
# SK-OV-3 ovarian = tested on: SK-OV-3 ovarian
# OVCAR-3 ovarian = tested on: OVCAR-3 ovarian
# HS 578T breast = tested on: HS 578T breast
# BT-549 breast = tested on: BT-549 breast
# MDA-MB-435 melanoma = tested on: MDA-MB-435 melanoma
# SW-620 colon = tested on: SW-620 colon
# MCF7 breast = tested on: MCF7 breast
# HCT-116 colon = tested on: HCT-116 colon
# HCC-2998 colon = tested on: HCC-2998 colon
# KM12 colon = tested on: KM12 colon
# RPMI-8226 leukemia = tested on: RPMI-8226 leukemia
# IGROV1 ovarian = tested on: IGROV1 ovarian
# NCI/ADR-RES ovarian = tested on: NCI/ADR-RES ovarian
# T-47D breast = tested on: T-47D breast
SMILES,growth (SR leukemia),growth (OVCAR-8 ovarian) [%],growth (OVCAR-5 ovarian) [%],growth (OVCAR-4 ovarian) [%],growth (SK-OV-3 ovarian),growth (OVCAR-3 ovarian),growth (HS 578T breast),growth (BT-549 breast),growth (MDA-MB-435 melanoma),growth (SW-620 colon),growth (MCF7 breast) [%],growth (HCT-116 colon),growth (HCC-2998 colon),growth (KM12 colon),growth (RPMI-8226 leukemia),growth (IGROV1 ovarian),growth (NCI/ADR-RES ovarian),growth (T-47D breast)
CCC(c1ccc(OC)cc1)C(CC)c1ccc(OCC[N+](C)(C)C)cc1 (configuration not stated),53.9%,51.4,91,63.4,87.7%,34.6%,63.6%,57.2%,59.8%,70.6%,56.9,89.6%,39.3%,49.4%,–,–,–,–
COc1cc(Cn2c(SCC(=O)Nc3ccc(Cl)cc3)nc3ccccc3c2=O)cc(OC)c1OC,46.9%,62.9,82.2,–,68.2%,–,7.73% (active),75.1%,69.8%,77.7%,77.2,35.6%,93.2%,79.4%,28.6%,41.6%,51.9%,45.2%
COc1cccc(C2CC(=O)Nc3c2c(C)nn3-c2nc3ccccc3[nH]2)c1OC (configuration not stated),33.2%,55,114,–,79.9%,74%,–,87.1%,58.5%,77.1%,62.5,36.2%,120%,67.9%,70.4%,3.88% (active),73.2%,64.5%
O=C(Nc1ccc(OCc2nnc(-c3ccc(Cl)cc3)o2)c(F)c1)Nc1ccc(Cl)c(Cl)c1,21.4%,60.2,66.6,–,60.6%,–,32%,93.6%,73.1%,47%,50.3,29.7%,85.4%,53.7%,57%,66.5%,65.2%,55.8%
NC(CC(N)C(=O)O)C(=O)O (configuration not stated),89.9%,100,97,–,111%,107%,–,105%,103%,104%,98.7,102%,99.3%,113%,98.6%,108%,107%,92.9%
COc1cc2c3c(c(=O)oc2cc1OS(=O)(=O)c1ccc(C(F)(F)F)cc1)CCCCC3,58.6%,93.8,79.6,–,83%,87.9%,56.4%,75.4%,91.6%,102%,89.6,66.6%,97.6%,92.1%,84.8%,86.7%,76.3%,–
CC(C)C[C@H](NC(=O)Cn1ccc(NCc2ccccc2)cc1=O)B(O)O,5.45% (active),51.3,38.9,–,56.5%,-54.5% (active),8.69% (active),3.58% (active),-62.2% (active),4.73% (active),28.9,-47.7% (active),0.885% (active),24.7%,-13.9% (active),41.1%,80.7%,-14.6% (active)
Cc1cccc(NC(=O)c2sc3nc4c(cc3c2N)CCC4)c1C,25%,14.1,44,–,37.9%,–,28.6%,61.7%,-26.9% (active),28.6%,13,19.7%,33.1%,12.2%,-5.02% (active),44.6%,-16.2% (active),64%
COc1cccc2cc(-c3cc4ccccc4[nH]3)/c(=N/C(=S)Nc3ccccc3)oc12,104%,66.2,89.6,–,–,80.5%,–,95.2%,87.9%,74.1%,79.5,59.6%,82.6%,88.3%,131%,58.1%,51.4%,–
CNC(=O)c1cc(Oc2ccc3c(c2)sc2nc(-c4ccc(Cl)cc4)cn23)ccn1,82.9%,73,113,–,66.2%,82.7%,–,87.8%,97.7%,97.3%,72,80.9%,90.1%,92.9%,92.4%,87.6%,84.7%,79%
NC(C(=O)O)C(O)c1ccc(OCc2ccccc2)c(OCc2ccccc2)c1 (configuration not stated),92.3%,99.6,101,107,103%,106%,–,95%,102%,97%,87.3,101%,–,100%,–,–,93.3%,88.1%
CC(C)(C)c1cc(-c2nc3ccc(N4CCN(CCO)CC4)cc3[nH]2)cc(C(C)(C)C)c1O,-16% (active),83.8,90.6,–,84%,72.7%,67%,92%,6.38% (active),9.88% (active),35.6,25.3%,12.9%,18.2%,1.15% (active),82.7%,–,60.6%
CC(=O)OCC1OC(OCC2OC(OC(C)=O)C(OC(C)=O)C(OC(C)=O)C2OC(C)=O)C(OC(C)=O)C(OC(C)=O)C1OC(C)=O (configuration not stated),98%,95.2,101,–,89.9%,109%,–,100%,104%,105%,94.9,99%,96.2%,108%,99.3%,106%,101%,–
COc1cc(C2C3=C(COC3=O)Nc3c2ccc2c3CCCC2)cc2c1OCO2 (configuration not stated),7.47% (active),15.9,42.8,38,-8.93% (active),-53.1% (active),81.8%,9.86% (active),-16.9% (active),23.1%,16.3,0.327% (active),–,-34.8% (active),–,44.7%,–,73.5%
COc1cc2nc(SCc3cc(OC)c(OC)c(OC)c3)n(Cc3ccccc3)c(=O)c2cc1OC,6.25% (active),–,53.7,44.2,29.8%,6.2% (active),26.7%,16.8%,-20.3% (active),33.5%,10.1,14.7%,40.9%,15.4%,54.8%,39.2%,-15.8% (active),35.9%
Nc1c(C(=O)Nc2cccc(Cl)c2Cl)sc2nc3c(cc12)C(=O)CCC3,95.6%,114,99.1,–,24.2%,95.6%,88.2%,95.3%,20.6%,64%,86.7,93%,77.8%,67.5%,102%,72.8%,73.4%,–
COC(=O)c1cc(-c2cccs2)c(C#N)c(N)c1C#N,94.5%,98.9,105,–,101%,108%,102%,107%,104%,102%,67.7,95.5%,106%,108%,99.7%,94.2%,–,69.1%
Nc1c(C(=O)Nc2cccc(C(F)(F)F)c2)sc2nc3c(cc12)CCCCC3,33.3%,21.3,35.5,–,-21.4% (active),3.45% (active),16.6%,25.2%,32.7%,58.3%,29.5,-7.78% (active),46.9%,35.7%,–,-17.4% (active),17.1%,-11.6% (active)
